# Assay results published in publication PMC5540273 (PLoS ONE, 2017).
# “And” between values parts separate entries of the source, which are not always exact repeats. Equal values may be shown once. Read-outs that look alike come from different tables or passages of the source.
# Tests used:
# [1] = tested on: CAMK2D; conditions: concentration: 1 μM, replicates: in singlicate; n = 1
# [2] = tested on: CAMK2G; conditions: concentration: 1 μM, replicates: in singlicate, n = 1
# [3] = tested on: CAMK4; conditions: concentration: 1 μM, replicates: in singlicate; n = 1
# [4] = tested on: CAMKK1; conditions: concentration: 1 μM, replicates: in singlicate; n = 1
# [5] = tested on: CAMKK2; conditions: concentration: 1 μM, replicates: in singlicate; n = 1
# [6] = tested on: CASK; conditions: concentration: 1 μM, replicates: in singlicate; n = 1
# [7] = tested on: T1, CDC2L1; conditions: concentration: 1 μM, replicates: in singlicate; n = 1
# T1 construct: gene CDK11B
# [8] = tested on: CDC2L2; conditions: concentration: 1 μM, replicates: in singlicate, n = 1
# [9] = tested on: T2, CDC2L5; conditions: concentration: 1 μM, replicates: in singlicate, n = 1
# T2 construct: gene CDK13
# [10] = tested on: T3, CDK11; conditions: concentration: 1 μM, replicates: in singlicate, n = 1
# T3 construct: gene CDK19
# [11] = tested on: CDK2; conditions: concentration: 1 μM, replicates: in singlicate; n = 1
# [12] = tested on: CDK3; conditions: concentration: 1 μM, replicates: in singlicate, n = 1
# [13] = tested on: CDK4-cyclinD1; conditions: concentration: 1 μM, replicates: in singlicate; n = 1
# [14] = tested on: CDK4-cyclinD3; conditions: concentration: 1 μM, replicates: in singlicate; n = 1
# [15] = tested on: CDK4; conditions: concentration: 1 μM, replicates: in singlicate, n = 1
# [16] = tested on: CDK5; conditions: concentration: 1 μM, replicates: in singlicate; n = 1
# [17] = tested on: CDK7; conditions: concentration: 1 μM, replicates: in singlicate, n = 1
# [18] = tested on: CDK8; conditions: concentration: 1 μM, replicates: in singlicate, n = 1
# [19] = tested on: CDK9; conditions: concentration: 1 μM, replicates: in singlicate; n = 1
# [20] = tested on: CDKL1; conditions: concentration: 1 μM, replicates: in singlicate, n = 1
# 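Also: KINOMEscan kinase panel screen.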
smiles,measurement,setting,value
COc1cc2ncnc(Nc3ccc(OCc4ccccc4Br)c(Cl)c3)c2cc1OC.Cl [GI261590],%Inh,[1],0%
same,%Inh,[2],14%
same,%Inh,[3],0%
same,%Inh,[4],0%
same,%Inh,[5],0%
same,%Inh,[6],0%
same,%Inh,[7],2%
same,%Inh,[8],18%
same,%Inh,[9],0%
same,%Inh,[10],21%
same,%Inh,[11],0%
same,%Inh,[12],8%
same,%Inh,[13],13%
same,%Inh,[14],6%
same,%Inh,[15],8%
same,%Inh,[16],18%
same,%Inh,[17],0%
same,%Inh,[18],0%
same,%Inh,[19],9%
same,%Inh,[20],20%
Cc1ccc(NC(=O)c2cccc(C#N)c2)cc1-c1ccc(C(=O)Nc2ccncc2)cc1 [GSK1398463],%Inh,[1],49%
same,%Inh,[2],26%
same,%Inh,[3],0%
same,%Inh,[4],15%
same,%Inh,[5],2%
same,%Inh,[6],7%
same,%Inh,[7],0%
same,%Inh,[8],14%
same,%Inh,[9],0%
same,%Inh,[10],5%
same,%Inh,[11],0%
same,%Inh,[12],7%
same,%Inh,[13],0%
same,%Inh,[14],9%
same,%Inh,[15],0%
same,%Inh,[16],0%
same,%Inh,[17],0%
same,%Inh,[18],0%
same,%Inh,[19],0%
same,%Inh,[20],15%
CS(=O)(=O)CCNCc1nc(-c2ccc3ncnc(Nc4ccc(OCc5cccc(F)c5)c(Cl)c4)c3c2)cs1.Cl [GW583340],%Inh,[1],23%
same,%Inh,[2],22%
same,%Inh,[3],0%
same,%Inh,[4],0%
same,%Inh,[5],28%
same,%Inh,[6],0%
same,%Inh,[7],11%
same,%Inh,[8],25%
same,%Inh,[9],0%
same,%Inh,[10],12%
same,%Inh,[11],0%
same,%Inh,[12],0%
same,%Inh,[13],0%
same,%Inh,[14],0%
same,%Inh,[15],34%
same,%Inh,[16],0%
same,%Inh,[17],0%
same,%Inh,[18],3%
same,%Inh,[19],10%
same,%Inh,[20],0%
COc1ccc(-c2nc3n(c2-c2ccncc2)CCC3)cc1 [SKF-104493],%Inh,[1],0%
same,%Inh,[2]; 1 µM,0% and 2%
same,%Inh,[3],0%
same,%Inh,[4],0%
same,%Inh,[5],0%
same,%Inh,[6],0%
same,%Inh,[7],0%
same,%Inh,[8]; 1 µM,6% and 13%
same,%Inh,[9]; 1 µM,18% and 0%
same,%Inh,[10]; 1 µM,5% and 7%
same,%Inh,[11],0%
same,%Inh,[12]; 1 µM,0% and 4%
same,%Inh,[13],0%
same,%Inh,[14],0%
same,%Inh,[15]; 1 µM,44% and 0%
same,%Inh,[16],0%
same,%Inh,[17]; 1 µM,15% and 6%
same,%Inh,[18]; 1 µM,5% and 9%
same,%Inh,[19],0%
same,%Inh,[20]; 1 µM,11% and 6%
Clc1cccc(-c2nc(Nc3ccncc3)c3ccccc3n2)c1 [GW873004],%Inh,[1],0%
same,%Inh,[2],0%
same,%Inh,[3],27%
same,%Inh,[4],11%
same,%Inh,[5],0%
same,%Inh,[6],0%
same,%Inh,[7],0%
same,%Inh,[8],7%
same,%Inh,[9],15%
same,%Inh,[10],2%
same,%Inh,[11],0%
same,%Inh,[12],0%
same,%Inh,[13],21%
same,%Inh,[14],0%
same,%Inh,[15],0%
same,%Inh,[16],0%
same,%Inh,[17],10%
same,%Inh,[18],50%
same,%Inh,[19],0%
same,%Inh,[20],30%
c1ccc(-c2ccc3c(-c4ccnc(Nc5ccc6c(c5)OCCO6)n4)cnn3n2)cc1 [GW818941],%Inh,[1],0%
same,%Inh,[2],10%
same,%Inh,[3],0%
same,%Inh,[4],0%
same,%Inh,[5],0%
same,%Inh,[6],0%
same,%Inh,[7],0%
same,%Inh,[8],3%
same,%Inh,[9],0%
same,%Inh,[10],9%
same,%Inh,[11],0%
same,%Inh,[12],3%
same,%Inh,[13],0%
same,%Inh,[14],0%
same,%Inh,[15],34%
same,%Inh,[16],0%
same,%Inh,[17],0%
same,%Inh,[18],11%
same,%Inh,[19],0%
same,%Inh,[20],0%
Fc1ccc(Nc2nccc(-c3c(-c4ccc(Cl)cc4)nn4ncccc34)n2)cc1F [GW829058],%Inh,[1],0%
same,%Inh,[2],2%
same,%Inh,[3],0%
same,%Inh,[4],2%
same,%Inh,[5],5%
same,%Inh,[6],26%
same,%Inh,[7],6%
same,%Inh,[8],11%
same,%Inh,[9],30%
same,%Inh,[10],18%
same,%Inh,[11],13%
same,%Inh,[12],18%
same,%Inh,[13],62%
same,%Inh,[14],12%
same,%Inh,[15],19%
same,%Inh,[16],34%
same,%Inh,[17],42%
same,%Inh,[18],0%
same,%Inh,[19],12%
same,%Inh,[20],17%
Cl.c1ccc(Cn2ncc3cc(Nc4ncnc5ccccc45)ccc32)cc1 [GW273749],%Inh,[1],31%
same,%Inh,[2],25%
same,%Inh,[3],0%
same,%Inh,[4],3%
same,%Inh,[5],32%
same,%Inh,[6],5%
same,%Inh,[7],0%
same,%Inh,[8],19%
same,%Inh,[9],0%
same,%Inh,[10],4%
same,%Inh,[11],7%
same,%Inh,[12],0%
same,%Inh,[13],0%
same,%Inh,[14],11%
same,%Inh,[15],15%
same,%Inh,[16],0%
same,%Inh,[17],1%
same,%Inh,[18],0%
same,%Inh,[19],0%
same,%Inh,[20],0%
